Values without a mark were called inactive.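 The calls were made as follows, unless noted: active = viability at or below 10% of carrier control in both of two separate runs; inconclusive = viability at or below 10% in only one of the two runs; inactive = the rest.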

For 40 compounds, Her2 level and viability results are on record in PubChem BioAssay.

For one experiment, the target named is Receptor tyrosine-protein kinase erbB-2 (Homo sapiens) (UniProt P04626). Kind of experiment: reducers of endogenous Her2 protein level, primary screen, SKBR3 breast tumor cells, AlphaScreen, ATP viability (AID 461;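 active = Her2 level under about 52% in both replicate screens, with viability over 70% of control, limit read from the data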;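 also: lower value means less Her2 protein in the cells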). The conditions noted are these: 18-24 h, at 10 µM, stronger effect = lower value. (Bead proximity is the source of the signal in Alpha formats.)
Sequence of Receptor tyrosine-protein kinase erbB-2 (Homo sapiens) (P04626 whole entry, looked up): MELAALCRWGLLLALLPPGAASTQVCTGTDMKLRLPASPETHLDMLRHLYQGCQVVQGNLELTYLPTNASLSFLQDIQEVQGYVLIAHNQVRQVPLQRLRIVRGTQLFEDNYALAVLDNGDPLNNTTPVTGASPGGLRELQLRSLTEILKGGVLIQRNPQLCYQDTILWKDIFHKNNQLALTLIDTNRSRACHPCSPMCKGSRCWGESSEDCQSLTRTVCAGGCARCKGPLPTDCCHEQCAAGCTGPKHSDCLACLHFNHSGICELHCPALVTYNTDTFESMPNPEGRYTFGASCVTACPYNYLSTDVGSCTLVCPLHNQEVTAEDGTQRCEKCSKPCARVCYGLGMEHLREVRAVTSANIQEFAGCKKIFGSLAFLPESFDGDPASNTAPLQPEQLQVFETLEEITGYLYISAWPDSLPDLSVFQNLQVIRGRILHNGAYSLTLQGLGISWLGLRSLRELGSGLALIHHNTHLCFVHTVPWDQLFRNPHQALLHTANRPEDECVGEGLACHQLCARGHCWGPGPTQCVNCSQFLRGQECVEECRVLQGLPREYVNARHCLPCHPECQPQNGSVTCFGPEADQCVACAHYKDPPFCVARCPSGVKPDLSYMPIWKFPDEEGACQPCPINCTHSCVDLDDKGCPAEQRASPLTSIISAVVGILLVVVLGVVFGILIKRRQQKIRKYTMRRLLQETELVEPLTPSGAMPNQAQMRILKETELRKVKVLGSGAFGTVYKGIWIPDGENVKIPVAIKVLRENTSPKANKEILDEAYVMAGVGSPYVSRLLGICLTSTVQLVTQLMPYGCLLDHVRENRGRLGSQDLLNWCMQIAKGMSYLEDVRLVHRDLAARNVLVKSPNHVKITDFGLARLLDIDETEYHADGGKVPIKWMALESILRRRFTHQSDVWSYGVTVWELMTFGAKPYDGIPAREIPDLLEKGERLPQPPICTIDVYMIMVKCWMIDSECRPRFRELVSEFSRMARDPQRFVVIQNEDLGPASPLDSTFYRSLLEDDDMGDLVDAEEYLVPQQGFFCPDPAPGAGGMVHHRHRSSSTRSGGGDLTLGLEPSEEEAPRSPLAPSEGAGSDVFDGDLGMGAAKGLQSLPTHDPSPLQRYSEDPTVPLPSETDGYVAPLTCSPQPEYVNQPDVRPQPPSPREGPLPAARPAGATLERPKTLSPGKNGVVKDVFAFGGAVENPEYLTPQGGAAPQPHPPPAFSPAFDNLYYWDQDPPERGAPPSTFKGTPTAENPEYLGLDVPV
As for `O=C1OCCC1NC1=NCCC1` (stereo not given), the Her2 level is 91%.

Turning to `CN1C(=O)N(C)C(=O)C2(Cc3ccccc3N3CCOCC32)C1=O` (stereo not given), the Her2 level was 88%.

Take `O=c1[nH]c(=O)n(Cc2ccco2)c(O)c1C=NCCCn1ccnc1`: the Her2 level is 104%.

Consider `CC1CCC(C(=O)NC(C(=O)N2CCC3(CC2)OCCO3)C(C)C)CC1` (stereo not given), for which the Her2 level is 98.5%.

On to `COc1ccccc1N1CCN(Cc2cccc(OC)c2O)CC1`, for which the Her2 level was 93%.

With `O=C1CC(c2ccccc2)CC(O)=C1C=NCCN1CCN(C(=O)Cc2ccccc2)CC1` (stereo not given), the Her2 level is 97%.

With `OCCOCC#CCN1CCOCC1`, the Her2 level is 114%.

Turning to `NC(=O)CSP(=O)(c1ccccc1)c1ccccc1`, the Her2 level was 118%.

Regarding `CC1(C)C(c2ccccc2)=NC(c2cccnc2)N1O` (stereo not given), the Her2 level was 96%.

As to `CCCCCCC(N)CC(=O)O` (stereo not given), the Her2 level was 122%.

Regarding `CCN(CC)CCN=Cc1c(O)n(CCC2=CCCCC2)c(=O)[nH]c1=O`, the Her2 level was 86%.

Take `CCN1c2nc3c(C)cccn3c(=O)c2CC2(C(=O)N(C)C(=O)N(C)C2=O)C1C` (stereo not given): the Her2 level is 94.5%.

For the compound `C=CCn1c(O)c(C=NCCN(C)C)c(=O)[nH]c1=O`, the Her2 level was 108%.

Take `Cc1ccccc1NC1=NCCCS1`: the Her2 level was 101%.

In the case of `CN1CCC(N(C)c2ncnc3ccc(Br)cc23)CC1`, the Her2 level is 99.5%.

On to `O=c1[nH]c(=O)n(Cc2ccccc2)c(O)c1C=NCCCO`, for which the Her2 level was 96.5%.

Consider `O=C1CC(N2CCC(n3c(=O)[nH]c4ccccc43)CC2)C(=O)N1c1ccc(F)cc1` (stereo not given), for which the Her2 level was 67.5%.

For the compound `Cc1cc(NC(=O)COC(=O)c2c(C)nn(Cc3ccccc3)c2Cl)no1`, the Her2 level is 102%.

As to `CN(C)c1cc(N)c2c(n1)CCC2` (tested in a mixture with another compound), the Her2 level was 134%.

Turning to `c1ccc(C2CC3CC(c4ccco4)N2O3)cc1` (stereo not given), the Her2 level was 89.5%.

As to `c1cncc(CNC2=NCCCCC2)c1`, the Her2 level is 106%.

For the compound `C=CCn1c(O)c(C(C)=NCc2cccnc2)c(=O)[nH]c1=O`, the Her2 level was 113%.

Turning to `NCCc1ccc(O)cc1`, the Her2 level was 112%.

For `COc1ccc(C(=O)C(C)(C)NO)cc1`, the Her2 level is 100%.

Turning to `CCOC(=O)c1cccc([P+](=O)O)c1`, the Her2 level is 114%.

`O=C(CCCOc1ccc(Cl)cc1Cl)N1CCC2(CC1)OCCO2`: the Her2 level is 96.5%.

For `CCCCOc1ccc(CN2CCN(CCO)CC2)cc1`, the Her2 level is 91.5%.

Take `CSc1ccc(CNC2CN3CCC2CC3)cc1` (stereo not given): the Her2 level was 93.5%.

Take `CCCCn1c(O)c(C(C)=NCCc2ccccc2)c(=O)[nH]c1=O`: the Her2 level was 89.5%.

Take `O=C(c1sc2ccccc2c1Cl)N1CCC2(CC1)OCCO2`: the Her2 level is 136%.

With `N#Cc1ccccc1Cn1cc(C(=O)c2ccco2)c2ccccc21`, the Her2 level was 96%.

As to `COc1ccc(CC2C(=O)NC(=O)NC2=O)c(OC)c1`, the Her2 level was 113%.

In the case of `CCCCn1c(O)c(C(CC)=Nc2cccc(C(=O)O)c2)c(=O)[nH]c1=O`, the Her2 level was 92%.

For the compound `COc1cc(C2NCc3ccccc3-n3cccc32)ccc1O` (stereo not given), the Her2 level was 102%.

As to `Cc1ccc(CS(=O)(=O)CCC(=O)N2CCC3(CC2)OCCO3)cc1`, the Her2 level was 118%.

As to `COc1cc(/C=N/n2cnnc2)ccc1OC(=O)N(C)C`, the Her2 level is 96.5%.

In the case of `CC#CP(=O)(OCC)C(O)(c1ccccc1)C(F)(F)F` (stereo not given), the Her2 level is 85%.

Take `CCOC(=O)C(O)(c1ccc(N(CC)C(=O)OC)cc1)C(F)(F)F` (stereo not given): the Her2 level is 105%.

`CC(C)(C)C(O)C(Oc1ccc(Cl)cc1)n1cncn1` (stereo not given): the Her2 level was 83.5%.

For `COC(=O)c1c(C)n(Cc2ccc3c(c2)OCO3)c2ccc(O)cc12`, the Her2 level was 95%.

Test system in another experiment: not listed separately
Put plainly: SK-BR-3 cell growth inhibitors, pilot screen, 24 h, human (AID 572).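 Also: compound exposure lasted between 18 and 24 h rather than exactly 24 h; 100% = carrier-treated control wells.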 The conditions noted are these: SK-BR-3 viability, CellTiter-Glo luminescence, at 10 µM, stronger effect = lower value. Background: Cellular ATP, detected with luciferase, serves as a proxy for viable cell number.
With `O=C1OCCC1NC1=NCCC1` (stereo not given), the viability (commonly a read-out of living cells in per cent, often relative to untreated cells) was 92%.

For `CN1C(=O)N(C)C(=O)C2(Cc3ccccc3N3CCOCC32)C1=O` (stereo not given), the viability is 104%.

As for `O=c1[nH]c(=O)n(Cc2ccco2)c(O)c1C=NCCCn1ccnc1`, the viability is 88.5%.

`CC1CCC(C(=O)NC(C(=O)N2CCC3(CC2)OCCO3)C(C)C)CC1` (stereo not given): the viability was 96.5%.

Take `COc1ccccc1N1CCN(Cc2cccc(OC)c2O)CC1`: the viability was 89%.

Consider `O=C1CC(c2ccccc2)CC(O)=C1C=NCCN1CCN(C(=O)Cc2ccccc2)CC1` (stereo not given), for which the viability is 122%.

On to `OCCOCC#CCN1CCOCC1`, for which the viability is 102%.

As to `NC(=O)CSP(=O)(c1ccccc1)c1ccccc1`, the viability is 94%.

As for `CC1(C)C(c2ccccc2)=NC(c2cccnc2)N1O` (stereo not given), the viability was 106%.

Turning to `CCCCCCC(N)CC(=O)O` (stereo not given), the viability was 106%.

Take `CCN(CC)CCN=Cc1c(O)n(CCC2=CCCCC2)c(=O)[nH]c1=O`: the viability is 90.5%.

Regarding `CCN1c2nc3c(C)cccn3c(=O)c2CC2(C(=O)N(C)C(=O)N(C)C2=O)C1C` (stereo not given), the viability is 101%.

Consider `C=CCn1c(O)c(C=NCCN(C)C)c(=O)[nH]c1=O`, for which the viability was 97.5%.

For `Cc1ccccc1NC1=NCCCS1`, the viability was 106%.

On to `CN1CCC(N(C)c2ncnc3ccc(Br)cc23)CC1`, for which the viability is 100%.

`O=c1[nH]c(=O)n(Cc2ccccc2)c(O)c1C=NCCCO`: the viability is 100%.

Take `O=C1CC(N2CCC(n3c(=O)[nH]c4ccccc43)CC2)C(=O)N1c1ccc(F)cc1` (stereo not given): the viability was 93.5%.

Consider `Cc1cc(NC(=O)COC(=O)c2c(C)nn(Cc3ccccc3)c2Cl)no1`, for which the viability is 96%.

As for `CN(C)c1cc(N)c2c(n1)CCC2` (tested in a mixture with another compound), the viability was 113%.

Consider `c1ccc(C2CC3CC(c4ccco4)N2O3)cc1` (stereo not given), for which the viability was 93%.

Take `c1cncc(CNC2=NCCCCC2)c1`: the viability is 80.5%.

`C=CCn1c(O)c(C(C)=NCc2cccnc2)c(=O)[nH]c1=O`: the viability is 104%.

As for `NCCc1ccc(O)cc1`, the viability is 112%.

`COc1ccc(C(=O)C(C)(C)NO)cc1`: the viability is 108%.

Take `CCOC(=O)c1cccc([P+](=O)O)c1`: the viability is 92.5%.

Regarding `O=C(CCCOc1ccc(Cl)cc1Cl)N1CCC2(CC1)OCCO2`, the viability is 106%.

`CCCCOc1ccc(CN2CCN(CCO)CC2)cc1`: the viability was 74%.

As to `CSc1ccc(CNC2CN3CCC2CC3)cc1` (stereo not given), the viability is 89.5%.

Take `CCCCn1c(O)c(C(C)=NCCc2ccccc2)c(=O)[nH]c1=O`: the viability is 88.5%.

For the compound `O=C(c1sc2ccccc2c1Cl)N1CCC2(CC1)OCCO2`, the viability was 90.5%.

As to `N#Cc1ccccc1Cn1cc(C(=O)c2ccco2)c2ccccc21`, the viability is 98.5%.

Turning to `COc1ccc(CC2C(=O)NC(=O)NC2=O)c(OC)c1`, the viability was 96.5%.

For the compound `CCCCn1c(O)c(C(CC)=Nc2cccc(C(=O)O)c2)c(=O)[nH]c1=O`, the viability is 97.5%.

On to `COc1cc(C2NCc3ccccc3-n3cccc32)ccc1O` (stereo not given), for which the viability is 104%.

As for `Cc1ccc(CS(=O)(=O)CCC(=O)N2CCC3(CC2)OCCO3)cc1`, the viability was 106%.

Turning to `COc1cc(/C=N/n2cnnc2)ccc1OC(=O)N(C)C`, the viability was 97%.

`CC#CP(=O)(OCC)C(O)(c1ccccc1)C(F)(F)F` (stereo not given): the viability was 91%.

`CCOC(=O)C(O)(c1ccc(N(CC)C(=O)OC)cc1)C(F)(F)F` (stereo not given): the viability was 99.5%.

In the case of `CC(C)(C)C(O)C(Oc1ccc(Cl)cc1)n1cncn1` (stereo not given), the viability is 86.5%.

Regarding `COC(=O)c1c(C)n(Cc2ccc3c(c2)OCO3)c2ccc(O)cc12`, the viability was 116%.
